# Bioassay records deposited in PubChem by several laboratories.
# SENP6 inh – blocks the human protease SENP6; Recombinant SENP6 catalytic domain, aminoluciferin luminescence; Q9GZR1; 1.8% of 330,000 active; AID 2599; inhibition, % at 10 µM;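 active means inhibition above about 50% at the single tested dose, limit read from the data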
# SENP7 inh – inhibitors of human SENP7 protease; Q9BQF6; recombinant SENP7, Z-RLRGG-aminoluciferin luminescence, 40 min; AID 434973; inhibition, % at 5 µM; 1.5% of 330,000 active;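 active means inhibition above about 50% at the single test dose, limit read from the data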
# Target sequence (Q9BQF6 706-1050 limits assumed): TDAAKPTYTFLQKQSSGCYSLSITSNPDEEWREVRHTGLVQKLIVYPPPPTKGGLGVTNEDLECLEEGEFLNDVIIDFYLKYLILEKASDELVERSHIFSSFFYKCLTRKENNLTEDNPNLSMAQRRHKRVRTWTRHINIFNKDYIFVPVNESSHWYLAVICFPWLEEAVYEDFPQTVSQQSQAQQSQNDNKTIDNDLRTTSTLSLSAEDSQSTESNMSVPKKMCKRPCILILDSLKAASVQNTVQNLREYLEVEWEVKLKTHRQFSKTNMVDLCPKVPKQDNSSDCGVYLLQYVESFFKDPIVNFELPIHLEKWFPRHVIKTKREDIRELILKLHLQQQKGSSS
# SENP8 block-1 – SENP8 (human) protease inhibition | Q96LD8 | recombinant SENP8, Nedd8 substrate fluorescence | inhibition, % at 20 µM | 0.64% of 360,000 active | AID 602440; in the data active means inhibition mostly above about 40%, no sharp cut-off; inactive means mostly below about 27%
# SENP8 block-2 – blocks the human protease SENP8; 1.2% of 330,000 active; Q96LD8; inhibition, % at 10 µM; purified SENP8, Z-RLRGG-aminoluciferin cleavage, luminescence; in the data active means inhibition above about 50%
# HSP90 inh – HSP90 refolding inhibition in rabbit reticulocyte lysate; 0.91% of 290,000 active; luciferase refolding luminescence, 3 h; inhibition, % at 5.6 µM;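 active means inhibition above the screen-wide mean plus 3 SD, computed separately per campaign, cut at about 16% in these data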;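 further: inhibitors lower the luminescence because luciferase stays unfolded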
# LGR2 inh – blocks bursicon-induced cAMP signaling via Drosophila LGR2; HEK293 LGR2, CRE-luciferase, bursicon-stimulated, 4 h; inhibition, % at 9.99 µM; 0.35% of 380,000 active;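 active means drop in luminescence signal, shown as inhibition above about 50% in the replicate tests, limit read from the data, passing the limit was not always enough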;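 further: agonist challenge used bursicon conditioned medium at about half maximal strength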
# HSP90 inh confirm – confirmation of HSP90 inhibitors. shares compounds with HSP90 inh. rabbit reticulocyte lysate, luciferase refolding luminescence, 3 h. inhibition, % at 5.9 µM. 64% of 2,300 active. AID 1846; in the data active means inhibition above about 18%
# FLuc counter – counter-screen for HSP90 inhibitors: inhibitors of firefly luciferase; shares compounds with HSP90 inh; purified native firefly luciferase, luminescence; inhibition, % at 5.9 µM; 48% of 2,300 active; AID 1847;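 active means inhibition above the mean inhibition of all tested sample wells plus 3 SD, cut at about 10% in these data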
# Numbers stand for hits; 0 = inactive; ? = inconclusive; - = not tested or not shown. Rows were chosen to be rich in hits. Some 2.3% of all compounds tested hit in one or more screens of this group.
SMILES,SENP6 inh,SENP7 inh,SENP8 block-1,SENP8 block-2,HSP90 inh,LGR2 inh,HSP90 inh confirm,FLuc counter
Cc1cc(C(=O)COC(=O)C2COc3ccccc3O2)c(C)n1CC1CCCO1 (stereo not drawn),0,0,0,0,0,-,-,-
C=CCc1cccc(C=Nc2cc(Br)ccc2O)c1O,0,0,0,0,44,0,80,0
Cc1cc(N2CCC(C)CC2)n2ncc(-c3ccccc3)c2n1,0,0,0,0,44.7,?,58.7,56.3
C[C@H](NC(=O)C[C@H]1CC[C@H](NC(=O)Nc2ccc3c(c2)OCO3)[C@H](CO)O1)c1ccccc1,-,-,-,-,-,0,-,-
CC(C)Sc1nc(SCC(=O)NCc2ccco2)c2c3c(sc2n1)COC(C)(C)C3,0,0,0,0,21,-,36,0
CC(C)C#Cc1ccc2c(c1)O[C@H](CN(C)C(=O)Nc1ccccc1)[C@H](C)CN([C@@H](C)CO)S2(=O)=O,-,-,-,-,-,0,-,-
O=C(Nc1ccc(S(=O)(=O)NCCc2ccccc2)cc1)c1ccncc1,0,0,0,0,0,0,-,-
O=C(c1ccccc1)N1CC[C@@H]2[C@H]1c1cc(C#CC3CCCCC3)ccc1N[C@@H]2CO,-,-,-,-,-,0,-,-
Cc1cc(C)c(C#N)c(SCc2nnc(-c3ccccc3)o2)n1,0,0,0,0,67,77,58,33
COc1cc(/C=C2/C(=O)N(c3ccc(Br)cc3)N=C2C)cc([N+](=O)[O-])c1O,0,0,-,0,0,-,-,-
Cc1ccc2nc(SCC3CCCCO3)[nH]c2c1 (stereo not drawn),0,0,0,0,30,0,64,61
CC1CCN(c2c([N+](=O)[O-])nn(-c3ccc4c(c3)OCCO4)[n+]2[O-])CC1,0,0,0,0,17,-,0,0
COCC(=O)N(C)C[C@H]1Oc2cc(-c3ccccc3F)ccc2S(=O)(=O)N([C@H](C)CO)C[C@H]1C,-,-,-,-,-,0,-,-
Oc1ccc(Br)cc1CNc1cnc2ccccc2c1,0,0,0,0,0,0,-,-
Cc1ccccc1C(=O)Nc1nnc(SCC(=O)NCc2ccco2)s1,0,0,0,0,18,0,27,15
O=C(NCC1CCCCC1)[C@H]1[C@H](CO)[C@H]2Cn3c(ccc(-c4ccccc4)c3=O)[C@@H]1N2,-,-,-,-,-,0,-,-
COC(=O)[C@@H]1[C@@H](CO)[C@@H]2Cn3c(ccc(-c4ccccc4OC)c3=O)[C@@H]2N1CC1CCOCC1,-,-,-,-,-,0,-,-
CO[C@@H]1CN(C)C(=O)c2ccc(NS(=O)(=O)c3cccc(F)c3)cc2OC[C@@H](C)NC[C@@H]1C,-,-,-,-,-,0,-,-
CCOc1ccc(CN2CCN(Cc3cc4ccccc4o3)CC2CCO)cc1 (stereo not drawn),0,0,0,0,61,0,0,0
CC1CCCCC12NC(=O)N(CC(=O)NCc1ccc3c(c1)OCO3)C2=O (stereo not drawn),0,0,0,0,26,0,0,0
CCN(CC)S(=O)(=O)c1ccc(C)c(NC(=O)CN2CCN(Cc3ccccc3)CC2)c1,0,0,0,0,29,0,0,0
C[C@H](CO)N1C[C@H](C)[C@H](CN(C)Cc2ccc3c(c2)OCO3)Oc2c(NS(=O)(=O)c3cn(C)cn3)cccc2C1=O,-,-,-,-,-,0,-,-
O=C(O)c1ccc(N/N=C/c2ccc(-c3ccc(Cl)cc3Cl)o2)cc1,0,0,0,0,56,0,0,0
COc1ccc(NC(=O)N2CCCC(c3nc(-c4ccc(OC)cc4)no3)C2)cc1 (stereo not drawn),0,0,0,0,21,0,0,0
CC1CCc2nc(NC(=O)CSc3nc4ccccc4o3)sc2C1 (stereo not drawn),0,0,0,0,46,-,51,49
SMILES,SENP6 inh,SENP7 inh,SENP8 block-1,SENP8 block-2,HSP90 inh,LGR2 inh,HSP90 inh confirm,FLuc counter
Cc1ccc(C)c(S(=O)(=O)N2CCC(c3nc4c(nnn4Cc4ccc5c(c4)OCCO5)c(=O)[nH]3)CC2)c1,0,0,0,0,21,0,25,0
Cc1ccc(-n2ncc3ccccc3c2=O)cc1Cl,0,0,0,0,0,0,-,-
C[n+]1c(/C=C/c2ccc3c(c2)OCO3)ccc2ccccc21,0,0,0,0,32,0,54,55
O=C(c1cccnc1)N1CC(=O)N2[C@H](CO)[C@H](c3ccc(/C=C/c4ccccc4)cc3)[C@H]2C1,-,-,-,-,-,0,-,-
CCCOc1ccc(C(=O)Nc2nc(C)c(Cc3ccc4c(c3)OCO4)s2)cc1,0,0,0,0,24,0,0,0
COc1ccc(N(C(=O)c2ccco2)S(=O)(=O)c2ccc(F)cc2)cc1,0,0,0,0,17,-,0,0
